High-throughput results (PubChem)
Cruzain Triton: qHTS Assay for Promiscuous and Specific Inhibitors of Cruzain (with detergent). Cruzipain (Trypanosoma cruzi), P25779. purified cruzain, Z-FR-AMC fluorescence, 0.01% Triton. Potency, µM, inactives show max response, negative = inhibition, hits mostly inhibitors. actives 0.43% (n = 200,000). AID 1478, 2009;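 also: plate controls were neutral wells for no effect and buffer without enzyme for full effect; nearly all actives have a fitted effect of over 40% in size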
Target sequence (P25779 123-467 limits assumed): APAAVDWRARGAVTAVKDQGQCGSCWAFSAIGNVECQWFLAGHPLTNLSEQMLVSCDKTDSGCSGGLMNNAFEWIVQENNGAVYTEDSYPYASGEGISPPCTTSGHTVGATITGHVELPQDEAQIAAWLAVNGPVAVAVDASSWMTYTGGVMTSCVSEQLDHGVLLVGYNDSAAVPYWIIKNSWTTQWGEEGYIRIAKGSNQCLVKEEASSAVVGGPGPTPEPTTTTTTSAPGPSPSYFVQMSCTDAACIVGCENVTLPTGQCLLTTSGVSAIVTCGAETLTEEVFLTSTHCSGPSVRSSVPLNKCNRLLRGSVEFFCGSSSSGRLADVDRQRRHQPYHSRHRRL
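Z-FR-AMC hydrolysis (2 uM substrate) by cruzain (1.5 nM) monitored kinetically at ex 360/em 450 nm after 15 min room-temperature compound exposure; 0.01% Triton X-100, pH 5.5, 5 mM DTT.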
Cruzain inh noDet: qHTS Assay for Promiscuous and Specific Inhibitors of Cruzain (without detergent); purified cruzain, Z-FR-AMC fluorescence, no detergent; Potency, µM, inactives show max response, negative = inhibition, actives largely listed as inhibitors; actives 2.3% (n = 200,000);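 also: plate controls were enzyme without inhibitor for no effect and buffer without enzyme for full effect; nearly all actives have a fitted effect of over 40% in size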
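Detergent-free condition (0.00005% Triton X-100) in acetate buffer pH 5.5 with DTT. 1.5 nM enzyme and compound were pre-mixed 15 min, then 2 uM Z-FR-AMC substrate added; reaction progress from fluorescence change between first and third reads (60 s).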
* hit, by the source's call; ? = inconclusive. An excerpt weighted towards active compounds, which were near 2.4% of everything screened. Calls follow the shape of the dose curve; as a rule, active = well fitted curve in the direction sought with a large enough effect; inconclusive = small, poorly fitted or top-dose-only effect, or another doubt; inactive = no such curve, though single readings can be large; an effect the other way counts as inactive or inconclusive. Potency is read from the fitted curve at half-maximal effect.

SMILES | Cruzain Triton | Cruzain inh noDet
Cc1ccc(NC(=O)N2CCc3c(sc4c3CCCC4)C2c2ccccc2)cc1F (stereo not drawn) | -1.3% | 7.94µM*
C=CCN(CC=C)S(=O)(=O)c1ccc(NC(=S)NC(=O)/C=C/c2ccc(C)cc2)cc1 | -1.0% | 25.1µM*
Cc1nc(N2CCOCC2)c2c(C(=O)Nc3cccc(C(F)(F)F)c3)c(C)oc2n1 | -1.6% | -9.2%
CCOC(=O)c1cc(S(=O)(=O)Nc2cc(C)c(Cl)cc2OC)[nH]n1 | -6.2% | -0.2%
Cc1ccc2c(c1)N(C(=O)N1CCC(C(=O)Nc3cccc(F)c3)CC1)CCO2 | -4.5% | 6.2%
COc1ccccc1C(=O)NC1=NC(c2ccc(Br)cc2)CC(=O)N1 (stereo not drawn) | -9.5% | ?
Cc1cc(NC(=O)CCN2C(=O)C3C4CCC(C4)C3C2=O)c(C)cc1Br (stereo not drawn) | -0.2% | 1.1%
CCOC(=O)c1ccc(NC(=O)CSc2nc(-c3ccc(OC)cc3)cc(C(F)(F)F)c2C#N)cc1 | 0.1% | -2.7%
CC1=NN(c2ccc(S(=O)(=O)O)cc2)C(=O)/C1=C\c1ccc(Cl)cc1 | 5.0% | -0.3%
O=C(NCc1cc(Br)cc(Br)c1OC(=O)c1ccccc1[N+](=O)[O-])c1ccccc1 | -3.1% | ?
Cc1ccc(C(C)C)c(OCCCn2c(=O)oc3ccccc32)c1 | -6.7% | -17.1%
NNc1nncn1N | -0.3% | 6.7%
CSc1ccc(/C=c2\s/c(=C\C(=O)C(C)(C)C)n(CC(=O)NCCC3=CCCCC3)c2=O)cc1 | -3.1% | 3.16µM*
CSCCC(NC(=O)C12CC3CC(CC(C3)C1)C2)C(=O)OCC(=O)c1ccc(C)cc1 (stereo not drawn) | -1.7% | 14.1%
COC(=O)[C@@H](NC(=O)O[C@H]1C(=O)c2cc(OC)ccc2O[C@@H]1c1ccc(OC)c(Br)c1)C(C)C | -5.7% | ?
COc1cc2c(cc1NC(=O)Cc1ccc(C)cc1)oc1ccccc12 | -10.2% | -0.4%
CCOC(=O)c1c(C)[nH]c(C)c1S(=O)(=O)N(C)CC(=O)Nc1cccc(C(F)(F)F)c1 | -1.0% | 11.4%
Cc1cc(C)c(NC(=O)C2c3ccccc3Oc3ccccc32)c(C)c1 | 4.4% | 12.6µM*
CCOc1ccccc1N1CSC2=C(C#N)C(c3c(OC)ccc4ccccc34)CC(=O)N2C1 (stereo not drawn) | -8.1% | 15.8µM*
Cc1ccc(/C=C(\C#N)C(=O)Nc2cccc(Br)c2)o1 | -1.3% | 12.6µM*
CN1CCN(c2ncc3c(n2)CCN(Cc2ccccc2Cl)C3)CC1 | -1.0% | 3.7%
Cc1ccc(CNC(=O)c2ccc(CS(=O)(=O)c3ccccc3C)o2)cc1 | -2.3% | -1.9%
COc1ccc(Cl)cc1N(CC(=O)N/N=C/c1ccc(OC(C)C)cc1)S(=O)(=O)c1ccc(C)c([N+](=O)[O-])c1 | -1.8% | 5.01µM*
CCOc1ccc(NC(=O)Cn2cc(C(=O)C3CC3)c3ccccc32)cc1 | -0.6% | 21.4%
CC(C)OCCCNC(=O)CCCn1c(SCC(N)=O)nc2c(sc3ccccc32)c1=O | 1.3% | 8.7%
SMILES | Cruzain Triton | Cruzain inh noDet
Cc1ccc(Cn2c(C(C)NC(=O)c3ccccc3)nc3ccccc32)cc1 (stereo not drawn) | -1.0% | 1.3%
Cc1ccc(NC2c3ncccc3C(=O)N2C2CCCCC2)cc1C (stereo not drawn) | 2.7% | -3.3%
Cc1nn(CCCC(=O)NCCc2ccc(Cl)cc2)c(=O)c2c1sc1ccccc12 | -12.4% | -12.9%
CCOC(=O)c1c(-c2ccc(C)cc2)csc1NC(=S)NC(=O)c1ccccc1 | 1.1% | 25.1µM*
CCCC[C@H]1C[C@@H]1[C@@H]1N(P(=O)(c2ccccc2)c2ccccc2)C[C@@](O)(c2ccccc2)CC12CC2 | 1.8% | -13.1%
CCOC(=O)c1c(-c2ccc(C)cc2)csc1NC1=NS(=O)(=O)c2ccccc21 | -4.8% | 7.94µM*
Cc1cc(NC(=O)c2ccc3c(c2)N(Cc2cccc(Cl)c2)C(=O)c2ccccc2S3(=O)=O)ccc1Br | -1.0% | 3.16µM*
CC1CCCC(NC(=O)Cc2ccc(Br)cc2)C1C (stereo not drawn) | 25.1µM* | ?
Cc1ccc(-c2nnc(Nc3cccc(Cl)c3)c3ccccc23)cc1S(=O)(=O)N1CCOCC1 | -2.8% | 3.0%
COc1ccc(-c2cc(OC(=O)c3ccccc3C)c3c(C)oc(C)c3c(=O)c2)cc1 | -8.1% | 0.4%
COc1ccc(CCC(=O)NCc2ccc3c(c2)CCN3C(=O)c2ccc(Cl)cc2)cc1 | 1.2% | 12.1%
O=C(NCCc1nc2ccccc2[nH]1)c1ccc(F)cc1 | ? | 1.26µM*
O=C(CSc1nnc(COc2ccc(Cl)cc2)o1)N1CCN(c2ccccc2)CC1 | -8.5% | -2.4%
CN(C)c1ccc(NC(=S)NC(=O)/C=C/c2ccc(Cl)cc2)cc1 | 4.9% | 5.01µM*
O=C(Oc1ccccc1)C1O[C@@H]1c1ccccc1 (stereo partly drawn) | 3.9% | -1.2%
Fc1cccc(Cl)c1CNCCSc1nnnn1-c1ccccc1 | 2.5% | 12.6µM*
Cc1ccccc1/C(N)=N/O | 0.6% | -6.5%
COC(=O)N/N=C\c1ccc(-c2cc(Cl)c(Cl)cc2Cl)o1 | -4.2% | ?
CCc1nnc(/N=C/c2c(O)n(-c3ccc(Cl)cn3)c(=O)c3ccccc23)s1 | -7.5% | ?
Cn1cnc([N+](=O)[O-])c1[Se]c1nc(N)nc2c1ncn2[C@@H]1O[C@@H](CO)[C@H](O)[C@@H]1O | -1.7% | 3.4%
O=C(NCC1CC1)[C@H]1C[C@@H]1[C@H](NP(=O)(c1ccccc1)c1ccccc1)c1ccccc1 | -2.3% | 3.8%
c1ccc(-n2cnnc2SCc2nc3ccccc3s2)cc1 | -5.0% | 10µM*
O=S(=O)(c1ccccc1)N1CCn2c(nc3ccccc32)C1 | -7.0% | -13.4%
O=C(O)[C@@H]1[C@@H]2C[C@@H]3[C@@H](OC(=O)[C@@H]31)[C@H]2Br | -5.3% | 1.9%
CC(C)CCNC(=O)CN1C(=O)c2cccnc2Sc2ccccc21 | -2.1% | -6.8%
SMILES | Cruzain Triton | Cruzain inh noDet
Nc1nnc(CC(=O)N/N=C/c2ccc(-c3ccccc3Cl)o2)s1 | -16.0% | -14.8%
COC(=O)c1ccc(-c2nc3cc(N)ccc3o2)cc1 | -3.6% | 6.0%
Cc1cccc(Nc2nnc(SCC(=O)Nc3cccnc3Cl)s2)c1 | 25.1µM* | 15.8µM*
CCOc1cc(/C=N/N=C(/N)c2nonc2N)cc(Br)c1OCc1ccc(Cl)cc1 | 2.4% | 3.98µM*
COc1ccc(CN2C(=O)N(c3ccc(F)cc3)C(=O)C2CC(=O)Nc2ccccc2)cc1 (stereo not drawn) | -4.5% | -7.3%
CCc1ccccc1NC(=O)C1c2ccccc2Oc2ccccc21 | -1.6% | 25.1µM*
CCN(CC)S(=O)(=O)c1cccc(C(=O)OCC(=O)Nc2ccc3c(c2)c2ccccc2n3CC)c1 | -4.2% | 7.94µM*
O=C(O)c1cc2c(s1)-c1ccccc1OC2 | ? | 25.1µM*
O=C(O)CCC(=O)N1CCCC1C(=O)O (stereo not drawn) | 2.6% | 3.4%
COc1ccc2o/c(=N/NC(=S)Nc3ccccc3)c(C(N)=O)cc2c1 | -11.8% | 6.31µM*
